These results are taken from PMC7862700, “An all-to-all approach to the identification of sequence-specific readers for epigenetic DNA modifications on cytosine”.

What all share (assay): DAPPL (digital affinity profiling via proximity ligation, sequencing); 10 mM Tris-HCl pH 7.5, 50 mM NaCl, 1 mM DTT, 4% glycerol, room temperature, 30 min; GST-TFs on glutathione beads, 16-mer random dsDNA library, 0.1% formaldehyde crosslink after washing; high values mean tight binding
For one assay, the target named is T1, FEV (Homo sapiens, UniProt Q99581 1-238).
T1 sequence: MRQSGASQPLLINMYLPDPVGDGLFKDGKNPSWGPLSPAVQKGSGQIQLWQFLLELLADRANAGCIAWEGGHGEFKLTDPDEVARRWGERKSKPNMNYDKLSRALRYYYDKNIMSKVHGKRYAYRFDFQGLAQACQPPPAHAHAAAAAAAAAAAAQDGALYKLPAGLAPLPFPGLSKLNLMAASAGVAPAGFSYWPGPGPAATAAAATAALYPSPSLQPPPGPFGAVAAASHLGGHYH
The conditions noted are these: protein: recombinant; tags: N-terminal GST; dsDNA, one strand shown. The method in brief: (§1)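 In yeast, human transcription factors were expressed with a GST fusion, then pulled down on glutathione beads and given DNA barcodes. Pooled with a tag-only sample, they were exposed to 200 nmole of a 16-mer random double-stranded DNA library (Tris/NaCl/DTT/glycerol buffer, room temperature, 30 min), washed, crosslinked with 0.1% formaldehyde, proximity-ligated using BsaI/T4 ligase for 1 h at 37 °C, PCR-amplified and read on an Illumina NextSeq500. Each hexamer's frequency of reads for a factor, divided by the matching frequency for the tag-only sample, gives the binding signal.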

The target of a further assay is ETV5 (Homo sapiens, UniProt P41161 1-510). The conditions noted are these: protein: recombinant; tags: N-terminal GST; dsDNA, one strand shown. In a few lines: as §1
Chain of ETV5 (P41161 whole entry): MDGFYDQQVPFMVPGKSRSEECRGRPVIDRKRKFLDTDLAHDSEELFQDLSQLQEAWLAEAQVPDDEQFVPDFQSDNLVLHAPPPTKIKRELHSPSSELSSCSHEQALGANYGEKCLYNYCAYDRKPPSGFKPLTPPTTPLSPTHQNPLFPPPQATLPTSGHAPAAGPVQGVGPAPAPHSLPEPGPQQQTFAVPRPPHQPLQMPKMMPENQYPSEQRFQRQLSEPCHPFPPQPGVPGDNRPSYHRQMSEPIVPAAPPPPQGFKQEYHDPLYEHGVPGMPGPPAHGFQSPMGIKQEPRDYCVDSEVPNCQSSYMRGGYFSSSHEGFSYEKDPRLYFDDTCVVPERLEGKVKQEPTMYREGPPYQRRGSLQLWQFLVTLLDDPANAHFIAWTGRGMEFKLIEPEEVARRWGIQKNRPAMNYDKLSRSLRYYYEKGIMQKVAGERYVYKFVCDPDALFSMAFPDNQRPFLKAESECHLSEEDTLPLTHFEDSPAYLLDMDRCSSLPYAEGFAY
The target in another assay is HSF1 (Homo sapiens, UniProt Q00613 1-529). Conditions: protein: recombinant; tags: N-terminal GST; chain copies: 3; dsDNA, one strand shown. The method in brief:
as §1

For a further assay, the target named is T2, SPIC (Homo sapiens, UniProt Q8N5J4 1-248).
T2 sequence: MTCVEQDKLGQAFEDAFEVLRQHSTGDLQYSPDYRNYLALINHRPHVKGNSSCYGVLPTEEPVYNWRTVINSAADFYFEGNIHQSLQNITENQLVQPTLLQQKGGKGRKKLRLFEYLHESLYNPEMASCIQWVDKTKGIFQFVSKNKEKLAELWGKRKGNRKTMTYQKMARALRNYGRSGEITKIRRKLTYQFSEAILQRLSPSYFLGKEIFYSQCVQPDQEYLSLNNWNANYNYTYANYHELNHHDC
Conditions: protein: recombinant; tags: N-terminal GST; dsDNA, one strand shown. In a few lines: as §1

The target of a further assay is ELF4 (Homo sapiens, UniProt Q99607 1-663). The conditions noted are these: protein: recombinant; tags: N-terminal GST; dsDNA, one strand shown. In a few lines:
as §1

The next assay deals with T3, ELK4 (Homo sapiens, UniProt P28324-2 1-405).
T3 sequence: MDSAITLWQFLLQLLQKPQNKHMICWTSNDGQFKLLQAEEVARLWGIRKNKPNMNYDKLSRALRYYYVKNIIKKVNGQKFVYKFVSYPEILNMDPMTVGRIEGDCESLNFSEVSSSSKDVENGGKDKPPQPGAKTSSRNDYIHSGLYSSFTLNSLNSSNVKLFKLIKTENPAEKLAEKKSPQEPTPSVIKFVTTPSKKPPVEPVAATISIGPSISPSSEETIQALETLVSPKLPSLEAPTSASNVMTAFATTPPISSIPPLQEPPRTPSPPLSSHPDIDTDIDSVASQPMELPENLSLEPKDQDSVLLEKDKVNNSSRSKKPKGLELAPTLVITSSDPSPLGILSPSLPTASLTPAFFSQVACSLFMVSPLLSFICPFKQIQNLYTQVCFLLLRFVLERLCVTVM
Conditions: protein: recombinant; tags: N-terminal GST; dsDNA, one strand shown. In a few lines:
as §1

Another assay concerns the target T4, ETV2 (Homo sapiens, UniProt O00321 1-342).
T4 sequence: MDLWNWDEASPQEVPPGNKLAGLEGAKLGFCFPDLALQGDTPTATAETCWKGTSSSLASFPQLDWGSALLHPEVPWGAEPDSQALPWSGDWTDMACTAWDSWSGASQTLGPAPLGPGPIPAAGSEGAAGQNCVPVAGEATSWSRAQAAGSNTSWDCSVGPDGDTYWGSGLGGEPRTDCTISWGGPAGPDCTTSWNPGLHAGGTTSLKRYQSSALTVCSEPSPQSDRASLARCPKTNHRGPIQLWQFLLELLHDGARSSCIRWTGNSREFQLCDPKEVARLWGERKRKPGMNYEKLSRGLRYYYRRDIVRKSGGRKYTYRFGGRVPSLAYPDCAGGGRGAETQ
Conditions: protein: recombinant; tags: N-terminal GST; dsDNA, one strand shown. In a few lines: as §1

Another assay concerns the target T5, ELF3 (Homo sapiens, UniProt P78545 1-371).
T5 sequence: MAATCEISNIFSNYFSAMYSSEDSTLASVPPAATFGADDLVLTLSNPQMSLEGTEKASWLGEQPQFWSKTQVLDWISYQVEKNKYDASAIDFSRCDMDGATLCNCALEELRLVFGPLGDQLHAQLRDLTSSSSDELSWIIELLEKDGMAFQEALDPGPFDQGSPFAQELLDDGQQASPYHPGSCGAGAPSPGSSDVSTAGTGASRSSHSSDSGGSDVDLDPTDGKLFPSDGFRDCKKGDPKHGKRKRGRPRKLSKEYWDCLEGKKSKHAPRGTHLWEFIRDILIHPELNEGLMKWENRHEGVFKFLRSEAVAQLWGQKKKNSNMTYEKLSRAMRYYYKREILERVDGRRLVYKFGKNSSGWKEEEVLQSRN
Conditions: protein: recombinant; tags: N-terminal GST; dsDNA, one strand shown. In a few lines: as §1

The target of a further assay is CRX (Homo sapiens, UniProt O43186 1-299). The conditions noted are these: protein: recombinant; tags: N-terminal GST; dsDNA, one strand shown. The method in brief:
as §1

A further assay deals with ETV1 (Homo sapiens, UniProt P50549 1-477). Conditions: protein: recombinant; tags: N-terminal GST; dsDNA, one strand shown. In a few lines: as §1
Chain of ETV1 (P50549 whole entry): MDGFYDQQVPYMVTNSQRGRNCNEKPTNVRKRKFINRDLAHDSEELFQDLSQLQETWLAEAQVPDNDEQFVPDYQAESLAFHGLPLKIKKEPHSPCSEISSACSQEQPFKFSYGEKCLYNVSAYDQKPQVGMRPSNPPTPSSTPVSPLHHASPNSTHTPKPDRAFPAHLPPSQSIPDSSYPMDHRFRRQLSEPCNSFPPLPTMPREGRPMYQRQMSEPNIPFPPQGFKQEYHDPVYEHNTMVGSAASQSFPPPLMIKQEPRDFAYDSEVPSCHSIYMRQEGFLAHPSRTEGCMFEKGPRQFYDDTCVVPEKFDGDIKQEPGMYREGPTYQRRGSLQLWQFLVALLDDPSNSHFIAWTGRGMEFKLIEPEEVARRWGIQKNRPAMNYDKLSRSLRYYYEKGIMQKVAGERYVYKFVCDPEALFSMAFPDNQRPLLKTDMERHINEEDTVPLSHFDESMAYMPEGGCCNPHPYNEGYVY
The target in another assay is T6, ERF (Homo sapiens, UniProt P50548 1-548).
T6 sequence: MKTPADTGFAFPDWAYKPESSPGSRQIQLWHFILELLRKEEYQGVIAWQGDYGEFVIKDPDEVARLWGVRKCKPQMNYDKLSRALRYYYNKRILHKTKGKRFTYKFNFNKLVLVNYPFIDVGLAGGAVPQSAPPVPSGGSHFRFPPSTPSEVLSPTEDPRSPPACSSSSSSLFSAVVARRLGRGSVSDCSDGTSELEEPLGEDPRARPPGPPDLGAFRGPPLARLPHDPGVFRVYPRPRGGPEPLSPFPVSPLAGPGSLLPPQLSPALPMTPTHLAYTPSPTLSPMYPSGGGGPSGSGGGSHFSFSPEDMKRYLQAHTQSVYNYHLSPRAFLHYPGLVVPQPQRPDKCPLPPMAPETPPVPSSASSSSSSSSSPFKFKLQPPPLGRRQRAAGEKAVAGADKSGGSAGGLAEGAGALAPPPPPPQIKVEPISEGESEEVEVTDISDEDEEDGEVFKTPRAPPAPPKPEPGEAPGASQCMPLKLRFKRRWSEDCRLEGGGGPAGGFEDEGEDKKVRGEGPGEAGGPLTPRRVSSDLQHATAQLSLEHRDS
The conditions noted are these: protein: recombinant; tags: N-terminal GST; dsDNA, one strand shown. The method in brief:
as §1

Another assay deals with T7, ETV3L (Homo sapiens, UniProt Q6ZN32 1-361).
T7 sequence: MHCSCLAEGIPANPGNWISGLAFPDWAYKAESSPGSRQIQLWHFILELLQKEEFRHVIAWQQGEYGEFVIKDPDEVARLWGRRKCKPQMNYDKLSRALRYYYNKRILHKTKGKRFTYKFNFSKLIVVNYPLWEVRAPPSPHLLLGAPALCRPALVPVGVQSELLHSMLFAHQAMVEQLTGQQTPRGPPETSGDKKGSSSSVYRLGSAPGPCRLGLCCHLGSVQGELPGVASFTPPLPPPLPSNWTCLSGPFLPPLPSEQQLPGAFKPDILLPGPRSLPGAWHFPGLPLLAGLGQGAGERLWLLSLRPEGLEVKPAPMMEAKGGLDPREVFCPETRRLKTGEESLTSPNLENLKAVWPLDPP
Conditions: protein: recombinant; tags: N-terminal GST; dsDNA, one strand shown. In a few lines:
as §1

Another assay deals with T8, ETS2 (Homo sapiens, UniProt P15036 1-469).
T8 sequence: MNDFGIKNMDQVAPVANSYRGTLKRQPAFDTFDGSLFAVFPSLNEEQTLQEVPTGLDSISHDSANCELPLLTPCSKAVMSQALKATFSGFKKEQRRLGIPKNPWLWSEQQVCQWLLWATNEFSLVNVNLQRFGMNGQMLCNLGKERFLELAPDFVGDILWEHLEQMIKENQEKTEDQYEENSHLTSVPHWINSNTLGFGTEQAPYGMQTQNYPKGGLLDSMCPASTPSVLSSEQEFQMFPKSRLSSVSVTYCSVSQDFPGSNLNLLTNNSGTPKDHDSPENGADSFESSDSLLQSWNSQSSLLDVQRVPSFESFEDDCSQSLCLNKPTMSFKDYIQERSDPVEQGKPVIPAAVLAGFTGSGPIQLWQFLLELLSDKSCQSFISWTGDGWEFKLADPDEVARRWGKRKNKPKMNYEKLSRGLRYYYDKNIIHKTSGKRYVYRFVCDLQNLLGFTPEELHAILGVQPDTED
The conditions noted are these: protein: recombinant; tags: N-terminal GST; dsDNA, one strand shown. In a few lines: as §1

For a further assay, the target named is T9, SPDEF (Homo sapiens, UniProt O95238 1-335).
T9 sequence: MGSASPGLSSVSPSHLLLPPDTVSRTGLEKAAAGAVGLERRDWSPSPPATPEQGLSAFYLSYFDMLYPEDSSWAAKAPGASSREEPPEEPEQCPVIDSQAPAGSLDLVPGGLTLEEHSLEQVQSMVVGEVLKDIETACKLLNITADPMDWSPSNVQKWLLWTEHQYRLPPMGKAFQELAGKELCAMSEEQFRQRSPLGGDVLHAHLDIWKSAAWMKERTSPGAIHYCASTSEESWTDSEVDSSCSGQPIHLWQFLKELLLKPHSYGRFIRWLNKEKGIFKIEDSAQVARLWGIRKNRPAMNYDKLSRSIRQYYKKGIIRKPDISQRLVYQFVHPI
The conditions noted are these: protein: recombinant; tags: N-terminal GST; dsDNA, one strand shown. In a few lines:
as §1

Another assay has as its target T10, ETV7 (Homo sapiens, UniProt Q9Y603 1-341).
T10 sequence: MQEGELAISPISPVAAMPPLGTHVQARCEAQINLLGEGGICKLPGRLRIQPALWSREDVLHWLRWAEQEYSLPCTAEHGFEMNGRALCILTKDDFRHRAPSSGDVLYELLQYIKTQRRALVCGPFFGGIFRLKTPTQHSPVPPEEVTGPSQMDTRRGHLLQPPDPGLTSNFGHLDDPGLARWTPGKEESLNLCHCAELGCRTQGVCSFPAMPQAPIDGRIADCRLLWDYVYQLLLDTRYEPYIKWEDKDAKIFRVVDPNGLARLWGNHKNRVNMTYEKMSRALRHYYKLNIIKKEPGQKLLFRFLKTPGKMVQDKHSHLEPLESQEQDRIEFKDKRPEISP
The conditions noted are these: protein: recombinant; tags: N-terminal GST; dsDNA, one strand shown. In a few lines:
as §1

The target in the next assay is T11, ELF5 (Homo sapiens, UniProt Q9UKW6-2 1-255).
T11 sequence: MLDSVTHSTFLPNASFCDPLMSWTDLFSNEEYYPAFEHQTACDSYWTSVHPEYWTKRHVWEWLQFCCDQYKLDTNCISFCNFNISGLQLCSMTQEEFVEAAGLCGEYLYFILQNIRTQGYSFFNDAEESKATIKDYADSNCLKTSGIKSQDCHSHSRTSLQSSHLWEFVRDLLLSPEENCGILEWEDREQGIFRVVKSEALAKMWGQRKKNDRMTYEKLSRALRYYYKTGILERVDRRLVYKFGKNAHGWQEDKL
Conditions: protein: recombinant; tags: N-terminal GST; dsDNA, one strand shown. The method in brief:
as §1

Another assay deals with T12, ETV3 (Homo sapiens, UniProt P41162-2 1-143).
T12 sequence: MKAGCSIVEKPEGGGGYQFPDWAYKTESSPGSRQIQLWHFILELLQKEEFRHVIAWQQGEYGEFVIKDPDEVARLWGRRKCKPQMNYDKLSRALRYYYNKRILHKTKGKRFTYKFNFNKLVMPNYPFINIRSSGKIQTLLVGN
Conditions: protein: recombinant; tags: N-terminal GST; dsDNA, one strand shown. The method in brief: as §1

The next assay deals with ETV6 (Homo sapiens, UniProt P41212 1-452). Conditions: protein: recombinant; tags: N-terminal GST; dsDNA, one strand shown. In a few lines: as §1
Chain of ETV6 (P41212 whole entry): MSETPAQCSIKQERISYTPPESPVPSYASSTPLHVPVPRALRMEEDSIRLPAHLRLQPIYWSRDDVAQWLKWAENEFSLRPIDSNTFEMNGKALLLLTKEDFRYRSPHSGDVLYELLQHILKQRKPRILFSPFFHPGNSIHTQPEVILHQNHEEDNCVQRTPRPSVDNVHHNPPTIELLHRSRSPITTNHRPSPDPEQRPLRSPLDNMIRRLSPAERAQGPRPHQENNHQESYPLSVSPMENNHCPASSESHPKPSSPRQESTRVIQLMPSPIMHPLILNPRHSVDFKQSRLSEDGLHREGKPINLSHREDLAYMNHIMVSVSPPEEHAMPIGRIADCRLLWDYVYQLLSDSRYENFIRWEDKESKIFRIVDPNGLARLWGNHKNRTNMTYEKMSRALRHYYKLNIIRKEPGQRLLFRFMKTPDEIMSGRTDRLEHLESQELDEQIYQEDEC

Chain of ELF4 (Q99607 whole entry): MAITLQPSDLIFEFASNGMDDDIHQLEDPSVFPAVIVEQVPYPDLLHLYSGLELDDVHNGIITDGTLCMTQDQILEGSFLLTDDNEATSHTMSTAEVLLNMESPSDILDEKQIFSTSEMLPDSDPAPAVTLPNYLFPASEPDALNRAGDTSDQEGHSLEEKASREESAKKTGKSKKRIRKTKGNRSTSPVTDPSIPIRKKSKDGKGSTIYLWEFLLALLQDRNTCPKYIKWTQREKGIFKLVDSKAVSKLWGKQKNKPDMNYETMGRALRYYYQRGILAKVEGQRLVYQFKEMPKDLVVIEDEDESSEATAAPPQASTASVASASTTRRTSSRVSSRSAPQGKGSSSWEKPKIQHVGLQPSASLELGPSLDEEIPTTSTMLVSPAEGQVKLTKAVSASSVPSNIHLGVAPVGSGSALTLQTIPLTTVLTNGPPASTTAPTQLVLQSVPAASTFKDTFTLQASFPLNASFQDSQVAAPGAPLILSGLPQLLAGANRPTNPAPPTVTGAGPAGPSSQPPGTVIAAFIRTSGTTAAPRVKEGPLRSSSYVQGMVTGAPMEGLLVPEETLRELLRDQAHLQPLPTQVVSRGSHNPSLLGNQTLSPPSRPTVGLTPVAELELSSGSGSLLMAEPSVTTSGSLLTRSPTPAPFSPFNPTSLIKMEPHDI
Chain of HSF1 (Q00613 whole entry): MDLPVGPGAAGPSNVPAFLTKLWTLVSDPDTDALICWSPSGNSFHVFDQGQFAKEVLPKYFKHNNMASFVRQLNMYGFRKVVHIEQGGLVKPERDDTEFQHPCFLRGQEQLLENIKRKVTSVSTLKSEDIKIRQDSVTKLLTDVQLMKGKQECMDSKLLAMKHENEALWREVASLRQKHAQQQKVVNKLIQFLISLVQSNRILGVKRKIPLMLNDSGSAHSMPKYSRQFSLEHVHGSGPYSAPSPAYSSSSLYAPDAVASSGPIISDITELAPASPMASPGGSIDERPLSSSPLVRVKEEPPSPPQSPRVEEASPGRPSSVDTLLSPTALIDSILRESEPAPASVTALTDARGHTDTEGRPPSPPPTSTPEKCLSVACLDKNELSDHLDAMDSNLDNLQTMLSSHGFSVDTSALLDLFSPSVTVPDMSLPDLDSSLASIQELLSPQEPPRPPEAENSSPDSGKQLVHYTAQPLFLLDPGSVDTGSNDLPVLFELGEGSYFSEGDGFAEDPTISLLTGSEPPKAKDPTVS
Chain of CRX (O43186 whole entry): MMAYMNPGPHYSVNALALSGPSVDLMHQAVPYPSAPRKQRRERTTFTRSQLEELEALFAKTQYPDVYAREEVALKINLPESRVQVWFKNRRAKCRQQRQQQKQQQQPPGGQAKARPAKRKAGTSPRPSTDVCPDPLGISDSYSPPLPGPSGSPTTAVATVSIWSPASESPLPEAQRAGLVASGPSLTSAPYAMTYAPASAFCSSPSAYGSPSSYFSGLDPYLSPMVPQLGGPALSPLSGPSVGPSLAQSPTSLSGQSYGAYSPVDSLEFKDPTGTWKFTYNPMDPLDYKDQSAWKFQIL

Turning to GATGTT, the binding signal in the assay with FEV was 1.22 fold enrichment (6-mer frequency, TF over GST control); with ETV5, 1.31 fold enrichment (6-mer frequency, TF over GST control); with HSF1, 1.18 fold enrichment (6-mer frequency, TF over GST control); with SPIC it was 1.39 fold enrichment (6-mer frequency, TF over GST control); with ELF4, 1.22 fold enrichment (6-mer frequency, TF over GST control); with ELK4, 1.16 fold enrichment (6-mer frequency, TF over GST control). Further, the binding signal with ETV2 is 1.21 fold enrichment (6-mer frequency, TF over GST control); with ELF3, 1.22 fold enrichment (6-mer frequency, TF over GST control); with CRX, 1.08 fold enrichment (6-mer frequency, TF over GST control); with ETV1, 1.25 fold enrichment (6-mer frequency, TF over GST control); in the assay with ERF it was 1.24 fold enrichment (6-mer frequency, TF over GST control); in the assay with ETV3L, 1.31 fold enrichment (6-mer frequency, TF over GST control). Further, the binding signal with ETS2 was 1.24 fold enrichment (6-mer frequency, TF over GST control); in the assay with SPDEF, 1.51 fold enrichment (6-mer frequency, TF over GST control); with ETV7, 1.21 fold enrichment (6-mer frequency, TF over GST control); with ELF5, 1.32 fold enrichment (6-mer frequency, TF over GST control); in the assay with ETV3 it was 1.34 fold enrichment (6-mer frequency, TF over GST control); with ETV6, 1.3 fold enrichment (6-mer frequency, TF over GST control).
